Rows were chosen to be rich in hits. Some 4% of all compounds tested hit in one or more screens of this group.
TRHR PAM = allosteric enhancers of human TRH receptor. P34981. TRHR cells, fluo-8 calcium fluorescence, EC20 TRH enhancement. enhancement, % at 2 µM. hit rate 0.66% among 360,000; in the data active = enhancement above about 30%; note: 0% is about no effect
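TRHR-expressing cells loaded with fluo-8 calcium dye were read kinetically (ex 480/em 530) during compound addition, then stimulated with an EC20 of TRH (10 nM final). Enhancement of the Gq-mediated intracellular calcium response was scored.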
TRHR ag = activates the human TRH receptor; activation, % at 2 µM; hit rate 0.18% among 360,000; TRHR cells, calcium flux fluo-8, FDSS agonist mode; P34981; note: 0% is about no effect
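TRHR-expressing cells, plated overnight in medium with 10% serum, were loaded with fluo-8 calcium dye at room temperature. After a 10 s baseline, library compound was pin-added and calcium release was recorded kinetically (ex 480/em 530) as agonist response.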
D1 antagonist = human D1 dopamine receptor antagonism. HEK293 TREx D1 cells, calcium flux, dopamine EC80; stronger effect = lower value. activity change, negative = inhibition, % at 10 µM. hit rate 3.2% among 360,000. P21728; in the data active = activity change below about -30%; note: % is set by controls: 0 for no effect and ±100 for the full control effect
Target sequence (P21728 whole entry, looked up): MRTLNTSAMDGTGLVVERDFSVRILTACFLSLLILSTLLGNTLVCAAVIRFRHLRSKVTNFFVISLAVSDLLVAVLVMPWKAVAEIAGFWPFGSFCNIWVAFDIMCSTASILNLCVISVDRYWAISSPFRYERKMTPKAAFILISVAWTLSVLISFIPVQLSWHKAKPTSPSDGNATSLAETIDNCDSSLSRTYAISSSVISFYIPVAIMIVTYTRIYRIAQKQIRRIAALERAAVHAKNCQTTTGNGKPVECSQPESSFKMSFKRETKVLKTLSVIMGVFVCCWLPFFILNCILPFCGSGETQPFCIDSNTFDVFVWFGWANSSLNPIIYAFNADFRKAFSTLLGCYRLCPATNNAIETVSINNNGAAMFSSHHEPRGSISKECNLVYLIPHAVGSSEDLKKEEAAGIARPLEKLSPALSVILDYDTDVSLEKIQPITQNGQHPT
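Kinetic fluorescence of a calcium dye serves as the read-out. D1-expressing Hek293 Trex cells, induced overnight at 30 C, are exposed to compound for 180 s before an EC80 dopamine addition, then read 180 s further.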
Glioma ERSR ind = induces the endoplasmic reticulum stress response in human glioma cells; Potency, µM, without a hit: top-dose activation, usual class: activators; hit rate 0.02% among 420,000; U87-MG GRP78 promoter luciferase reporter, 16 h; active = well fitted activation curve with a large enough effect; note: potency is the fitted concentration of half-maximal effect; series mostly up to about 76 µM; % of control where 0% means no effect; nearly all actives have a fitted effect of over 35% in size
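Stably transfected U87-MG human glioma cells carrying a GRP78-based luminescent sensor were seeded at 1000 cells/well, pin-dosed with compounds and incubated 16 h. Luciferase reagent was then added, and end-point luminescence was read after 10 min at room temperature.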
D1 agonist = activates the human D1 dopamine receptor. P21728. AID 504660. hit rate 1% among 360,000. activation, % at 2 µM. HEK293 T-REx D1 cells, calcium flux, agonist mode; note: 0% is about no effect
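Agonism was scored from calcium flux recorded over 180 s (1 read/s) after pintool compound addition, following a 10-cycle baseline. Cells were inducible force-coupled HEK293 TREx D1, plated overnight at 30 C and loaded with no-wash calcium dye.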
D1 PAM = human D1 dopamine receptor positive modulation; P21728; HEK293 TREx D1 cells, calcium flux, dopamine EC20 potentiation; potentiation, % at 10 µM; hit rate 0.036% among 360,000; AID 504651; in the data active = potentiation above about 30%; note: 0% is about no effect
* = called active by the depositor; . = no result shown; ! = not active in a repeat. Cut-off read from the data, not from the text of the source, unless noted: active = activation above about 30%; inactive = the rest.

SMILES	TRHR PAM	TRHR ag	D1 antagonist	Glioma ERSR ind	D1 agonist	D1 PAM
CC(C)(C)C(=O)NC(NC(=O)C(C)(C)C)c1ccc([N+](=O)[O-])cc1	-1.5	0.6	-31.5*	-0.2%	-0.1	-1.6
O=C(N/N=C\c1ccc(CN(Cc2ccc(Cl)cc2)S(=O)(=O)c2ccccc2)o1)C(=O)Nc1ccc(F)cc1	-7.8	0.3	-15.1	-0.5%	1.5	1.8
Oc1ccccc1-c1nc(NC2CCCC2)c2ccccc2n1	31.0*	-0.7	-7.4	-2.6%	9.2	-1.8
O=C(c1ccc2c(c1)N(Cc1ccccc1F)C(=O)c1ccccc1S2=O)N1CCCCC1 (configuration not stated)	15.8	0.0	9.5	-0.2%	0.9	1.6
O=C(O)c1ccc(Cn2nnc3sc4c(c3c2=O)CCCC4)cc1	-0.4	0.7	-30.3*	12.3%	1.7	0.6
N/C(=N/O)C(c1ccccc1)c1ccccc1	1.2	0.7	-44.2*	2.1%	4.5	1.1
Cc1nc2ccccn2c1C(=O)/C=C/c1cccc([N+](=O)[O-])c1	-3.4	-0.1	4.3	-6.7%	3.8	0.6
CC(C)(C)c1ccc(S(=O)(=O)c2cnc(SCC(=O)Nc3ccc(F)c(Cl)c3)[nH]c2=O)cc1	-9.4	1.3	-4.2	1.0%	24.3	-1.6
Cc1ccccc1CSCC(=O)NC1CCCC1	-4.4	-0.3	-45.1*	-2.4%	-2.7	-1.9
CCN(CC)C(=O)CSc1nc2ccccc2c(=O)n1OC(C)C	3.9	-0.4	.	-1.1%	0.7	0.6
O=c1c2cc(F)ccc2sn1-c1ccccc1	0.7	6.5	-6.0	-10.3%	38.9*	-8.2
CC(OC(=O)Cc1c[nH]c2ccccc12)C(=O)NC1CCCCC1C (configuration not stated)	-2.2	1.7	-31.4*	-4.2%	3.5	-3.7
CCOc1ccc(OCC)c(NC(=O)C2CCN(S(=O)(=O)c3ccc4c(c3)CC(C)N4C(C)=O)CC2)c1 (configuration not stated)	-9.8	0.5	-34.6*!	3.9%	1.0	6.3
CN1CCN(C(=O)c2cccc(COc3cc(Cl)ccc3Cl)c2)CC1	-2.7	-0.1	-42.9*	5.2%	1.9	-13.6
COc1cc(/C=C/C(=O)c2ccc3c(c2)OCO3)cc(OC)c1OC	-1.4	-0.9	19.5	28.2µM*	1.5	-7.8
Cc1nc(SC2CC(=O)N(c3ccc([N+](=O)[O-])cc3)C2=O)nc2c1CCCC2 (configuration not stated)	4.1	-0.3	-6.4	-2.9%	0.1	-5.5
Cn1c(=O)c2c(-c3cccc(F)c3)c3c(nc2n(C)c1=O)-c1ccccc1C3O (configuration not stated)	-3.1	-1.1	-7.1	.	1.1	-0.1
CC(=O)OC(C(=O)NC1CCCCC1)c1ccccc1F (configuration not stated)	3.0	0.7	-8.0	2.5%	2.7	4.5
Cc1ccc2nc(N/C(=N/S(=O)(=O)c3ccc(F)cc3)c3ccccc3)sc2c1	-1.7	-0.6	-44.1*	0.6%	8.9	-12.8
CCN(CC(=O)Nc1ccc(OC)cc1)C(=O)c1ccc(NS(=O)(=O)c2ccc(C(C)=O)cc2)cc1	-5.6	0.1	2.4	0.4%	2.5	-0.2
Oc1ccc2ccc3[nH]cnc3c2c1	3.2	-0.6	7.8	5.7%	2.3	-1.8
COC(=O)c1sc(-c2ccccc2)cc1NC(=O)c1ccc(F)cc1	-5.0	-0.7	-7.7	-3.1%	1.2	0.1
COc1cc2nc(Nc3ccc(C)c(C)c3)nc(N)c2cc1OC	-1.3	1.1	-35.3*!	-16.2%	0.6	-3.2
Cc1cc(/C=C2\SC(=O)NC2=O)c(C)n1-c1ccc(N2CCOCC2)cc1	13.7	0.2	2.4	-2.3%	11.5	-3.5
CCC(Oc1ccccc1F)C(=O)N1CCC(c2nc3ccccc3s2)CC1 (configuration not stated)	4.5	-0.8	-17.5	-3.1%	36.3*	-1.6
SMILES	TRHR PAM	TRHR ag	D1 antagonist	Glioma ERSR ind	D1 agonist	D1 PAM
COc1cc(OC)cc(C(=O)Nc2ccc(N3CCOCC3)cc2N2CCOCC2)c1	-10.2	-0.3	-51.8*	-1.2%	-0.6	-2.8
CN(C)CC(C)(O)c1ccc2c(c1)CN(C(=O)c1ccc(-n3cccn3)cc1)CCO2 (configuration not stated)	.	.	.	-3.7%	.	.
CC1(C(=O)NS(=O)(=O)c2cccc(C#N)c2)CCN1C(=O)CCc1ccccc1 (configuration not stated)	.	.	.	-5.0%	.	.
CCn1c(=O)c(C(=O)NNC(=O)c2ccccc2Cl)c(O)c2ccccc21	9.0	-0.7	15.9	1.1%	66.5*	-4.2
CN(C)CCNC(=O)c1ccc2c(c1)N(Cc1c(F)cccc1Cl)C(=O)c1ccccc1S2	1.7	3.2	-5.5	-4.0%	27.0	0.4
CCCn1c(SCC(=O)O)nc2ccccc21	-2.3	-1.3	-87.9*	-3.6%	2.3	0.8

Source: PubChem (National Center for Advancing Translational Sciences (NCATS))
